Some test systems named below: SR leukemia; RPMI-8226 leukemia; OVCAR-8 ovarian; OVCAR-5 ovarian; OVCAR-4 ovarian; SK-OV-3 ovarian; IGROV1 ovarian; OVCAR-3 ovarian; HS 578T breast; NCI/ADR-RES ovarian; MDA-MB-435 melanoma; SW-620 colon; MCF7 breast; HCT-116 colon; HCC-2998 colon; KM12 colon; BT-549 breast; T-47D breast.
Holding throughout (assay): NCI-60 one-dose screen, 48 h (100 = growth as untreated, 0 = no growth, -100 = all killed)
Common to all, as to conditions: 10 µM unless noted

The structures appear in SMILES notation. This is part of a sample that, as a whole, favours compounds with a hit. Of some 83,000 tested, about 20% had one in any assay.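 Compound tested at a single concentration for 48 hours in 96-well plates; a percent growth value below 10 was scored as active.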 Values without a mark were called inactive. Active and inactive are the calls of the source.

With `NC(=S)NN=C1CCCCC1`, the growth in the experiment on SR leukemia was 72.1%; with RPMI-8226 leukemia it was 68.8%; in the experiment on OVCAR-8 ovarian, 68.6%; in the experiment on OVCAR-5 ovarian it was 104%; in the experiment with OVCAR-4 ovarian it was 53.6%; in the experiment with SK-OV-3 ovarian it was 73%. Moreover, the growth in the experiment on IGROV1 ovarian was 83.7%; with OVCAR-3 ovarian it was 38%; in the experiment with HS 578T breast it was 82.3%; in the experiment with NCI/ADR-RES ovarian, 72.6%; in the experiment on MDA-MB-435 melanoma, 88.8%; with SW-620 colon it was 69.1%. The growth is 15.9% with MCF7 breast, 8.08% (active) in the experiment on HCT-116 colon, 105% in the experiment with HCC-2998 colon and 107% in the experiment on KM12 colon.
In the case of `O=C(CC(O)c1ccncc1)c1ccccc1` (stereo not given), the growth in the experiment on SR leukemia is 82.1%; in the experiment with RPMI-8226 leukemia, 97.9%; with OVCAR-8 ovarian, -36.8% (active); in the experiment on OVCAR-5 ovarian, 104%; in the experiment with OVCAR-4 ovarian it was -29.2% (active); with SK-OV-3 ovarian, 41.9%. In addition, the growth in the experiment with IGROV1 ovarian was 18%; in the experiment with OVCAR-3 ovarian, -60.5% (active); in the experiment on HS 578T breast it was -21.8% (active); in the experiment with NCI/ADR-RES ovarian it was 65.2%; with BT-549 breast it was -63.7% (active); with MDA-MB-435 melanoma, 105%. Further, the growth was 109% in the experiment on SW-620 colon; -24.2% (active) with MCF7 breast; 15.5% with HCT-116 colon; 19.2% with HCC-2998 colon; 38.2% in the experiment on KM12 colon.
For `COc1cccc(-n2cc(-c3nc(Cl)c4ccccc4n3)nn2)c1`, the growth was 97.9% with SR leukemia; 97.7% in the experiment on RPMI-8226 leukemia; 109% in the experiment with OVCAR-8 ovarian; 109% with OVCAR-5 ovarian; 98.7% with OVCAR-4 ovarian; 117% with SK-OV-3 ovarian. For the same molecule, the growth with IGROV1 ovarian is 96.5%; in the experiment on OVCAR-3 ovarian, 105%; with HS 578T breast it was 110%; with NCI/ADR-RES ovarian, 97.4%; in the experiment on BT-549 breast it was 96.1%; in the experiment on MDA-MB-435 melanoma, 97.3%. Besides, the growth was 110% with SW-620 colon; 92.6% with MCF7 breast; 89.5% in the experiment with HCT-116 colon; 105% in the experiment with HCC-2998 colon; 106% with KM12 colon.
Take `CCN(C(=O)c1cc2ncccc2[nH]1)[C@H]1CCC[C@@H](NCc2cccc(F)c2)C1`: the growth in the experiment on SR leukemia is 99.6%; in the experiment on RPMI-8226 leukemia it was 91.8%; with OVCAR-8 ovarian, 103%; in the experiment with OVCAR-5 ovarian it was 81.6%; in the experiment on OVCAR-4 ovarian it was 104%; in the experiment on SK-OV-3 ovarian it was 103%. Besides, the growth in the experiment on IGROV1 ovarian is 91.1%; with OVCAR-3 ovarian, 95.7%; in the experiment on HS 578T breast, 109%; in the experiment on NCI/ADR-RES ovarian it was 89.1%; with T-47D breast it was 78.1%; with MDA-MB-435 melanoma, 97.4%. For the same molecule, the growth in the experiment with SW-620 colon was 98.5%; in the experiment with HCT-116 colon, 111%; in the experiment with HCC-2998 colon, 91.6%; in the experiment on KM12 colon, 97.3%.
For `Cc1c(C(=O)NCc2ccccc2)[n+](=O)c2cc(F)ccc2n1[O-]`, the growth is 70.6% in the experiment with SR leukemia; 64.1% in the experiment with RPMI-8226 leukemia; 116% in the experiment with OVCAR-8 ovarian; 103% in the experiment on OVCAR-5 ovarian; 98% in the experiment on OVCAR-4 ovarian; 109% with SK-OV-3 ovarian. Further, the growth in the experiment on IGROV1 ovarian was -26.7% (active); in the experiment with OVCAR-3 ovarian it was 93.2%; in the experiment on HS 578T breast, 148%; in the experiment on NCI/ADR-RES ovarian, 105%; in the experiment on T-47D breast, 107%; in the experiment with MDA-MB-435 melanoma, 93.5%. The growth in the experiment on SW-620 colon is 107%; in the experiment on MCF7 breast, 97.1%; with HCT-116 colon, 97.9%; in the experiment with HCC-2998 colon, 88.4%; with KM12 colon it was 111%.
For the molecule `COc1ccc(-c2nc(-c3nc4ccc(F)cc4[nH]3)cc3c2[nH]c2ccccc23)cc1`, the growth in the experiment on SR leukemia was 15.5%; in the experiment on RPMI-8226 leukemia, -5.03% (active); in the experiment with OVCAR-8 ovarian it was 13.6%; in the experiment with OVCAR-5 ovarian it was 77.8%; in the experiment with OVCAR-4 ovarian, 45.8%; in the experiment on SK-OV-3 ovarian, 87%. The growth in the experiment with IGROV1 ovarian was 27%; in the experiment on OVCAR-3 ovarian, 42.3%; with HS 578T breast, 42.4%; with NCI/ADR-RES ovarian it was 19.7%; with T-47D breast, 40.8%; in the experiment with MDA-MB-435 melanoma, 27.5%. Further, the growth in the experiment on SW-620 colon was 48.3%; in the experiment on MCF7 breast it was 32.2%; in the experiment on HCT-116 colon, 25.3%; with HCC-2998 colon it was 30.9%; in the experiment on KM12 colon, 23.4%.
With `Cc1sc(N=Nc2ccc(N(C)C)cc2)[n+]([O-])c1C`, the growth in the experiment with SR leukemia is 98.2%; with RPMI-8226 leukemia it was 106%; in the experiment with OVCAR-8 ovarian, 101%; in the experiment on OVCAR-5 ovarian, 107%; in the experiment on OVCAR-4 ovarian, 94.2%; in the experiment on SK-OV-3 ovarian it was 104%. In addition, the growth in the experiment with IGROV1 ovarian was 93.4%; in the experiment with OVCAR-3 ovarian, 96%; in the experiment on HS 578T breast, 96.3%; with T-47D breast, 95.4%; in the experiment with BT-549 breast, 94.3%; in the experiment on MDA-MB-435 melanoma, 101%. Further, the growth was 99.3% with SW-620 colon; 79.9% in the experiment on MCF7 breast; 112% in the experiment on HCT-116 colon; 112% in the experiment with HCC-2998 colon; 91.7% in the experiment on KM12 colon.
Turning to `COC(=O)[C@H]1[C@H](OC)[C@@H](OC(=O)/C=C/c2ccncc2)CC2CN3CCc4c([nH]c5cc(OC)ccc45)[C@@H]3C[C@@H]21` (stereo not given in full), the growth in the experiment on SR leukemia is 78.3%; with RPMI-8226 leukemia, 57.4%; in the experiment with OVCAR-8 ovarian it was 81%; with OVCAR-5 ovarian it was 106%; in the experiment with OVCAR-4 ovarian, 60.8%; in the experiment on SK-OV-3 ovarian, 89.1%. In addition, the growth in the experiment with IGROV1 ovarian was 85.2%; with OVCAR-3 ovarian, 89.8%; with HS 578T breast, 77.5%; in the experiment with NCI/ADR-RES ovarian, 81.8%; with T-47D breast, 36.8%; in the experiment on MDA-MB-435 melanoma, 77.9%. In addition, the growth is 74% with SW-620 colon; 55.9% in the experiment with MCF7 breast; 61.1% in the experiment on HCT-116 colon; 122% with HCC-2998 colon; 93.6% with KM12 colon.
For `COc1ccc(/C=C2\Oc3cc(OCCN4CCCC4)ccc3C2=O)c(OC)c1`, the growth with SR leukemia was 19.6%; in the experiment on RPMI-8226 leukemia, 33.9%; with OVCAR-8 ovarian, 96.2%; with OVCAR-5 ovarian, 90.3%; in the experiment on OVCAR-4 ovarian, 97.6%; in the experiment with SK-OV-3 ovarian it was 110%. Besides, the growth with IGROV1 ovarian is 99.3%; in the experiment with OVCAR-3 ovarian, 93.8%; with HS 578T breast, 98.5%; with NCI/ADR-RES ovarian, 91.9%; in the experiment on MDA-MB-435 melanoma, 94.3%; in the experiment on SW-620 colon it was 79.2%. Further, the growth is 85.1% with MCF7 breast, 41.3% with HCT-116 colon, 98.2% in the experiment with HCC-2998 colon and 74.3% in the experiment with KM12 colon.

The record behind these values is PubChem BioAssay (NCI).
